Source: PubChem (National Center for Advancing Translational Sciences (NCATS))
D2 PAM-1: D2 dopamine receptor (human) potentiation. P14416. HEK293 T-REx D2, calcium flux, EC20 dopamine potentiation. potentiation, % at 10 µM. actives 0.34% (n = 340,000). AID 485347;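 active = potentiation over 3 SD above the plate norm, cut at about 30% in these data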
Target sequence (P14416 whole entry, looked up): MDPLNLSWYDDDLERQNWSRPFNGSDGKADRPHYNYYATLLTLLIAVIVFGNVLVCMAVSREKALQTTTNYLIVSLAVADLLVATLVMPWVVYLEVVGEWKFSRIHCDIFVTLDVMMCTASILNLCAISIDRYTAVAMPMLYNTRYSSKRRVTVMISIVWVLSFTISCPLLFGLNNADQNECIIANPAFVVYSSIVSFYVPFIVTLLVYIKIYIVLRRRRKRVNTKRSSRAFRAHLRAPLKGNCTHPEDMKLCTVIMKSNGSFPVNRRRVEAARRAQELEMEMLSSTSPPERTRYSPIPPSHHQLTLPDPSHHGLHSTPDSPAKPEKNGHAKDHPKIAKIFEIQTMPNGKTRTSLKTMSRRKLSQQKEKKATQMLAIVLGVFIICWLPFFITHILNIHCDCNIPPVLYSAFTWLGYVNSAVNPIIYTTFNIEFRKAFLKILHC
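Tetracycline-induced Hek293 Trex D2 cells, force-coupled to calcium, loaded with no-wash calcium dye. Compound added with 180 s kinetic read for agonism, then EC20 dopamine and a further 180 s read for potentiation.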
D2 ag-1: agonists of human D2 dopamine receptor | P14416 | HEK293 T-REx D2 cells, calcium flux agonist mode | activation, % at 2 µM | actives 0.53% (n = 340,000) | AID 485358;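 active = activation over 3 SD above normal in the single-dose calcium agonist read, cut at about 30% in these data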
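Tetracycline-induced HEK293 Trex cells with D2 receptor force-coupled to calcium signaling, plated overnight at 30 C and loaded with no-wash calcium dye. Calcium flux read kinetically for 180 s after compound addition; responses flag agonists.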
D2 antag: antagonists of human D2 dopamine receptor; HEK293 TREx D2 cells, calcium flux, dopamine EC80; inhibition, % at 10 µM; AID 485344; actives 2% (n = 340,000); P14416; in the data active = inhibition above about 30%; inactive = below that, where a call was filed
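Overnight-induced (tetracycline, 30 C) HEK293 T-REx cells carrying force-coupled D2 receive a no-wash calcium dye, then compound, then EC80 dopamine at 180 s; signals are read kinetically throughout.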
D2 ag-2: human D2 receptor agonism in beta-arrestin assay; P14416; DiscoveRx PathHunter D2 beta-arrestin, luminescence, 90 min; 100% = 57 uM dopamine signal; activation, % (concentration not given with the values); actives 0.084% (n = 360,000); AID 624465; in the data active = activation above about 40%; inconclusive = between about 15% and that limit
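Agonist mode: compounds alone added to overnight-plated D2 PathHunter cells for 90 min at 37 C, with 57 uM final dopamine (EC100) defining full response. Beta-arrestin recruitment detected by chemiluminescent reagent, read after 1 h at ambient temperature.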
D2 PAM-2: human D2 receptor positive allosteric modulation; potentiation, % (no concentration beside the values); DiscoveRx D2 beta-arrestin cells, luminescence, 90 min; 100% = 57 uM dopamine signal; P14416; AID 624464; actives 0.23% (n = 360,000); in the data active = potentiation above about 50%; inconclusive = mostly about 30% to 49%
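PathHunter beta-arrestin assay in DiscoveRx D2 cells. Compounds were added with an EC20 of dopamine (50 nM final) for 90 min at 37 deg C. Luminescence was read 1 h after detection reagent, with 57 uM dopamine as the EC100 control.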
Numbers stand for hits; n = inactive; u = inconclusive; x = no result shown. An excerpt weighted towards active compounds, which were near 2.4% of everything screened.

SMILES	D2 PAM-1	D2 ag-1	D2 antag	D2 ag-2	D2 PAM-2
COc1ccc(/C=C2\SC(N3CCc4ccccc4C3)=NC2=O)cc1OC	n	n	53.1	n	n
COc1ccc2c(C)cc(=O)oc2c1OCC(O)CN1CCOCC1 (stereo not drawn)	x	x	x	n	n
CCN(CCCNC(=O)CSc1cc(=O)n(CC)c2ccccc12)c1cccc(C)c1	n	n	x	x	x
O=C(Nc1cccc(F)c1)c1ccccc1	n	n	n	n	n
Cc1nc2ccccc2c(=O)n1CCCO	n	n	32	n	n
COc1cc(NC(=O)CN2CCN(c3ccc(F)cc3)CC2)cc(OC)c1	n	n	x	x	x
C[C@H](NC(=O)OCc1ccccc1)c1nnc([C@H](C)NC(=O)OCc2ccccc2)o1	n	n	38	n	n
Cc1nc(-c2ccc(F)cc2)sc1CCNC(=O)c1ccccc1C(F)(F)F	n	n	x	x	x
C/C(=N\Nc1ccc(S(=O)(=O)Nc2ccccc2)cc1[N+](=O)[O-])c1ccncc1	n	x	x	x	x
O=C(CSc1ncnc2c1nnn2-c1ccc(F)cc1)NCC1CCCO1 (stereo not drawn)	n	n	n	n	n
Cc1ccccc1Cc1c(C)nc2nc(SCC(=O)NC(C)c3ccccc3)nn2c1C (stereo not drawn)	n	n	x	x	x
Cc1ccc(NC(=O)CSc2nc3[nH]c(=O)cc(O)c3s2)c(Br)c1	n	n	58.9	n	n
Nc1nc(NCCO)nc(N2CCCCCC2)c1[N+](=O)[O-]	n	n	n	n	n
CN(CCCOc1ccccc1F)Cc1ccccc1	n	n	n	n	n
CN(C)S(=O)(=O)c1ccc(NC(=O)C2CC(=O)N(Cc3ccccc3)C2)cc1 (stereo not drawn)	31	n	n	n	n
CCN(CC)S(=O)(=O)c1ccc(/C=C/C(=O)N(c2ccccn2)C2CCCCC2)cc1	n	n	n	n	n
COc1cc(Cl)ccc1OCc1cc(C(=O)N2CCN(C)C(=O)[C@@H]2C)no1	x	x	x	n	n
CN(c1ccccc1)S(=O)(=O)c1ccc(Cl)c(C(=O)NC2=NCCS2)c1	31	n	n	n	n
CCOC(=O)c1ccccc1NC(=O)CSc1ccc(-c2sc(-c3ccccc3)nc2C)nn1	n	n	x	x	x
COc1cc2cc(CNc3ccccc3)c(=O)n(CC(=O)Nc3cc(C)cc(C)c3)c2cc1OC	n	n	x	x	x
CN(C1CCCC1)C1CCN(C(=O)CNC(=O)/C=C/c2ccc(F)cc2)CC1	n	n	85	n	n
CCN(CC)c1ccc2cc(-c3nc4ccccc4[nH]3)c(=O)oc2c1	n	104	76	n	n
Cc1ccc(C)c(-n2nnc(-c3nc(-c4ccccc4C)no3)c2C)c1	n	x	x	x	x
Cc1cccc(C(=O)Nc2ccc(C(=O)N/N=C/c3ccc4c(c3)OCO4)cc2)c1	n	n	n	n	n
O=C1[C@H]2[C@@H](c3ccc(F)cc3)N3C(=O)N(c4cccc(Br)c4)C(=O)[C@@]3(Cc3ccccc3)[C@H]2C(=O)N1C1CCCCC1	n	n	40.9	n	n
SMILES	D2 PAM-1	D2 ag-1	D2 antag	D2 ag-2	D2 PAM-2
Cn1c(CN2CCCC2)nc2cc(NC(=O)COc3ccc(Cl)cc3)ccc21	n	n	41	n	n
COc1ccc(Nc2ccc3c(c2)=NC2(CCCCC2)[N+]=3[O-])cc1	n	n	n	n	n
CCOc1ccc(OCC(O)CN2CCc3ccccc3C2)cc1 (stereo not drawn)	n	n	50.1	n	n
O=C(Nc1ccc(NC(=O)C2CC2)cn1)c1ccccc1	n	n	36	n	n
CCCN(Cc1nnc(-c2cccs2)o1)C(=O)CN1C(=O)NC2(CCCCC2)C1=O	n	n	31.4	n	n
COc1ccc(Oc2c(C)oc3cc(OC(=O)N4CCOCC4)ccc3c2=O)cc1	42	n	n	n	n
Cc1ccc(C(C)C)c(OCc2nn(CC(=O)c3ccc(Cl)cc3)c3[n+]2CCCCC3)c1	n	n	33.0	n	n
COc1ccc(C(=O)O)c(OC)n1	n	n	30	n	n
O=C(/C=C/c1cccc(C(F)(F)F)c1)Nc1cccc(C(F)(F)F)c1	n	n	n	n	n
CCCCN1CCC(COC(=O)c2cc(Cl)c(N)c3c2OCCO3)CC1	n	n	64.1	n	n
COc1ccc(N2CCN(C(=O)Cc3c(C(=O)O)c(C)cn3C)CC2)cc1	n	n	x	x	x
CCOc1ccc(CCNC(=O)c2cn(C)c3ccc(S(=O)(=O)N4CCCCCC4)cc3c2=O)cc1OCC	n	n	x	x	x
Cc1ccc(C)c(NC(=O)C2CCCN(S(=O)(=O)c3cccc4nsnc34)C2)c1 (stereo not drawn)	n	n	x	x	x
CC(C)c1ccccc1NC(=O)CNCCOc1ccccc1F	n	31	46	n	n
C[C@@H]1C2CC(C/C2=N\NC(=O)c2ccncc2)C1(C)C (stereo partly drawn)	n	n	36	n	n
CCOc1ccccc1NC(=O)N(Cc1ccc(C)o1)C1CCN(C(C)=O)CC1	n	n	x	x	x
O=C(Nc1cccc(F)c1)c1ccc2c(c1)OCO2	x	n	31	n	n
CN1CCC=C(C(=O)N2c3ccccc3Sc3ccc(Cl)cc32)C1	n	n	39	n	n
Cc1cc(OCC(O)CN2CCc3ccccc3C2)ccc1Cl (stereo not drawn)	n	n	79.2	n	n
CCOC(=O)C(=NCCCN(C)C)NNc1cc(C(F)(F)F)ccc1Cl	n	n	35	n	n
CCN(CC)CCCNC(=O)CSc1nc(-c2ccc(OC)cc2)cc(C(F)(F)F)n1	x	n	x	x	x
COc1cc(NC(=O)CCC(=O)Nc2ccc3nc(N4CCOCC4)cc(C)c3c2)cc(OC)c1OC	n	n	31	n	n
CC(=O)CC(c1ccccc1)S(=O)(=O)c1ccc([N+](=O)[O-])cc1 (stereo not drawn)	n	n	70	n	n
CCn1cc(S(=O)(=O)c2ccccc2)c(=O)c2cc(F)c(N3CCCCCC3)cc21	n	n	x	x	x
Cc1ccc(S(=O)(=O)N(Cc2nc(-c3cccc(C)c3)no2)C2CCCCC2)cc1	n	n	x	x	x
SMILES	D2 PAM-1	D2 ag-1	D2 antag	D2 ag-2	D2 PAM-2
O=C(c1cccc(COc2cccc3ccccc23)c1)N1CCCC1	48	n	n	n	n
COc1ccc(NC(=O)CSc2ncc3c(n2)-c2ccccc2N(Cc2ccc(C)cc2)S3(=O)=O)cc1Cl	n	n	x	x	x
N#Cc1ccc(CSc2nc(N)cc(=O)[nH]2)cc1	n	n	n	n	n
O=C(CCC(=O)Nc1ccc(Br)cc1)N/N=C/c1ccc(O)cc1	n	n	33	n	n
Cc1cn2c(=O)cc(COC(=O)COc3ccc(C)c(C)c3)nc2s1	n	n	x	x	x
COc1ccc(OCC(=O)Nc2ccc3c(c2)nc(CN2CCCC2)n3C)cc1	n	n	45	n	n
CCOC(=O)CNC(=O)CSc1ncnc2c1cnn2-c1ccc(C)cc1	n	n	n	n	n
CCn1c2ccccc2c2cc(/C=N/NC(=O)c3cccc(C)c3)ccc21	n	n	n	n	n
COc1ccc(NC(=O)CN(C)CC(=O)Nc2sc3c(c2C#N)CCC3)cc1	n	n	32	n	n
